An excerpt weighted towards active compounds, which were near 8.8% of everything screened.
KB-V1 cytotox – kills drug-selected multidrug resistant KB-V1 cells; KB-V1 MDR cells viability, CellTiter-Glo, 72 h; Potency, µM (doses to about 46.1 µM), usual class: cytotoxic; 3.4% of 400,000 active; AID 1347076; also: potency is read from the fitted curve at half-maximal effect; nearly all actives have a fitted effect of over 60% in size
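Readout: CellTiter-Glo luminescence, 10 min after addition. Cells: KB-V1 MDR subline, 72 h at 37 degrees C with compound. Analysis: corrected, normalized data fitted to concentration-effect curves.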
HT1080-NT tox – kills 2HG-producing HT-1080-NT fibrosarcoma cells; HT-1080-NT fibrosarcoma viability, CellTiter-Glo ATP luminescence, 48 h; Potency, µM (highest dose often 46.1 µM), for the others: top-dose activity, negative = less viability, most hits filed as cytotoxic; 1.6% of 360,000 active;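 also: NT is the 2HG producing partner of a matched IDH1 knockdown line; potency is read from the fitted curve at half-maximal effect; 0% = DMSO-treated cells and -100% = media-only wells without cells; nearly all actives have a fitted effect of over 55% in size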
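Viability of the 2HG-overproducing fibrosarcoma line after 48 hours of compound exposure at 37 degrees C was determined by luminescence with CellTiter-Glo, and concentration-effect curves were then fitted and categorized.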
KB-3-1 cytotox – KB-3-1 parental cell cytotoxicity; AID 1347075; KB-3-1 viability, CellTiter-Glo ATP luminescence, 72 h; 1.4% of 400,000 active; Potency, µM (top dose mostly 46.1 µM), most hits filed as cytotoxic; also: potency is read from the fitted curve at half-maximal effect; nearly all actives have a fitted effect of over 60% in size
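Luminescent ATP read-out (CellTiter-Glo) measures survival of drug-naive KB-3-1 cells after 72 h compound exposure at 37 °C. Titration series was screened from lowest to highest concentration, with DMSO vehicle plates as background controls.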
IL1B secr inh – inflammasome signaling inhibition, IL-1 beta readout; 4.7% of 360,000 active; activity change, % at 57.5 µM; THP-1 LPS/ATP IL-1B secretion, AlphaLISA, 16 h; active compounds read low; AID 743279; in the data active = activity change below about -50%; inconclusive = mostly about -30% to -49%
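THP-1 cells pretreated 1 hr with compounds (up to 57.5 uM final), then stimulated with LPS (250 ng/mL final) plus ATP (1.25 mM final); secreted IL-1B measured by AlphaLISA after 16 hr, decreased signal indicating inhibition.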
HT1080 IDH1KD tx – toxicity to HT-1080 IDH1 knockdown cells (counter line); AID 686971; Potency, µM (top dose mostly 46.1 µM), for the others: at the top dose activity, negative = toxicity, most hits filed as cytotoxic; HT-1080 IDH1 knockdown viability, ATP luminescence, 48 h; 2% of 360,000 active;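 also: potency is read from the fitted curve at half-maximal effect; 0% = DMSO wells and -100% = cell-free medium wells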
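Knockdown cells (IDH1KD HT-1080) received compounds 2 h after plating at 750 cells/well and were kept 48 h at 37 °C in 5% FBS RPMI. A CellTiter-Glo luminescence read gave % activity for curve fitting.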
The depositor's hits bear a star; [ ] = another dose, or the depositor's remark. Unless noted, calls follow the shape of the dose curve; as a rule, active = well fitted curve in the direction sought with a large enough effect; inconclusive = small, poorly fitted or top-dose-only effect, or another doubt; inactive = no such curve, though single readings can be large; an effect the other way counts as inactive or inconclusive. Unless noted, % is scaled to controls: 0 for no effect and ±100 for the full control effect.

`O=C1C=C(c2ccccc2)C(=O)N1Nc1ccccc1` gave KB-V1 cytotox inactive, HT1080-NT tox -5%, KB-3-1 cytotox inconclusive, IL1B secr inh -101* and HT1080 IDH1KD tx inconclusive.
`CN(C)C/C=C/C(=O)Nc1cccc(-c2c[nH]c3ncnc(Oc4ccc(NC(=O)CC(=O)Nc5ccc(F)cc5)cc4F)c23)c1` gave KB-V1 cytotox inactive, HT1080-NT tox -14%, KB-3-1 cytotox inactive, IL1B secr inh -90* and HT1080 IDH1KD tx -10%.
Screening CN1CCc2c(sc3c2C(=O)NC(c2cn(Cc4ccccc4)c4ccccc24)N3)C1 (stereo unspecified) returned KB-V1 cytotox 15µM*, HT1080-NT tox -1%, KB-3-1 cytotox 9.2µM*, IL1B secr inh inconclusive and HT1080 IDH1KD tx -17%.
Screening CCOc1ccccc1OCCn1ncc2ccc(OC)c(OC)c2c1=O returned KB-V1 cytotox inactive, HT1080-NT tox -1%, KB-3-1 cytotox inactive, IL1B secr inh -10 and HT1080 IDH1KD tx 0%.
O=C(NC(Nc1nc2ccc([N+](=O)[O-])cc2s1)(C(F)(F)F)C(F)(F)F)c1ccccc1Cl was read as KB-V1 cytotox inactive, HT1080-NT tox 3.3µM*, KB-3-1 cytotox inconclusive, IL1B secr inh -69* and HT1080 IDH1KD tx 2.9µM*.
`CC(=O)Nc1ccc(-c2ccnc3c2CC(C)(C(=O)Nc2ccc(Cl)c(C(F)(F)F)c2)O3)cc1` (stereo unspecified) gave KB-V1 cytotox inconclusive, HT1080-NT tox inconclusive, KB-3-1 cytotox inconclusive, IL1B secr inh -21 and HT1080 IDH1KD tx 16µM*.
`O=C(c1ccco1)N(Cc1cc2ccccc2[nH]c1=O)C1CCCCC1` gave KB-V1 cytotox inactive, HT1080-NT tox -5%, KB-3-1 cytotox inactive, IL1B secr inh -4 and HT1080 IDH1KD tx -10%.
Screening CCC(C(=O)N1CCN(c2ccccc2)CC1)n1nc(C)c2sc3ccccc3c2c1=O (stereo unspecified) returned KB-V1 cytotox inactive and KB-3-1 cytotox inactive.
For O=C(c1cccs1)N1CCC(c2nc(-c3ccc(S(=O)(=O)N4CCOCC4)cc3)no2)CC1 the results were KB-V1 cytotox 5.8µM*, HT1080-NT tox -6%, KB-3-1 cytotox 16µM*, IL1B secr inh -7 and HT1080 IDH1KD tx -28%.
`O=C(c1ccc2c(=O)n3c(nc2c1)CCC3)N1CCN(S(=O)(=O)c2ccccc2Br)CC1` gave KB-V1 cytotox inactive, HT1080-NT tox 1%, KB-3-1 cytotox inactive, IL1B secr inh -15 and HT1080 IDH1KD tx 1%.
For CN(CC(=O)Nc1ccccc1Br)C(=O)c1cccc(S(=O)(=O)N2CCc3ccccc32)c1 the results were KB-V1 cytotox 18µM*, HT1080-NT tox -5%, KB-3-1 cytotox inactive, IL1B secr inh -19 and HT1080 IDH1KD tx -19%.
Screening OCCCNCc1ccc(N(c2ccccc2)c2ccccc2)cc1 returned KB-V1 cytotox inconclusive, HT1080-NT tox inconclusive, KB-3-1 cytotox inconclusive, IL1B secr inh -94* and HT1080 IDH1KD tx 16µM*.
For O=C(NCc1ccccc1C(F)(F)F)C1CC(c2ccccc2C(F)(F)F)=NO1 (stereo unspecified) the results were KB-V1 cytotox inactive, HT1080-NT tox 6%, KB-3-1 cytotox inactive, IL1B secr inh -62* and HT1080 IDH1KD tx -5%.
For NS(=O)(=O)c1ccc(N=Nc2c(-c3ccccc3)[nH]n(-c3nc(-c4ccccc4)cs3)c2=O)cc1 the results were KB-V1 cytotox 21µM*, HT1080-NT tox -2%, KB-3-1 cytotox inconclusive, IL1B secr inh inconclusive and HT1080 IDH1KD tx -7%.
Cc1onc(-c2ccccc2)c1C(=O)NNC(=S)NC(=O)c1ccc(Br)cc1 was read as KB-V1 cytotox inconclusive, HT1080-NT tox inconclusive, KB-3-1 cytotox inactive, IL1B secr inh -5 and HT1080 IDH1KD tx inconclusive.
For O=[N+]([O-])c1nn(-c2ccc3c(c2)OCCO3)n(O)c1=NC1CCCCCC1 the results were KB-V1 cytotox 16µM*, HT1080-NT tox -1%, KB-3-1 cytotox inactive, IL1B secr inh -9 and HT1080 IDH1KD tx inconclusive.
For COc1ccc([N+](=O)[O-])cc1NCc1ccccc1 the results were KB-V1 cytotox inconclusive, HT1080-NT tox -11%, KB-3-1 cytotox inconclusive, IL1B secr inh -89* and HT1080 IDH1KD tx -13%.
For O=C(CCc1nc2ccccc2c(=O)[nH]1)NCc1ccco1 the results were KB-V1 cytotox inconclusive, HT1080-NT tox -22%, KB-3-1 cytotox inconclusive, IL1B secr inh -3 and HT1080 IDH1KD tx -24%.
For Cc1ccc(-c2nc(CSc3nc4ccccc4c(=O)n3C)cs2)cc1 the results were KB-V1 cytotox 12µM*, HT1080-NT tox 9%, KB-3-1 cytotox inconclusive, IL1B secr inh 0 and HT1080 IDH1KD tx -1%.
Screening CCc1c(C)c(C#N)c2[nH]c3ccccc3n2c1=S returned KB-V1 cytotox 7.3µM*, HT1080-NT tox inconclusive, KB-3-1 cytotox inconclusive and HT1080 IDH1KD tx inconclusive.
`CCc1nn(C(CC)C(=O)NCc2ccc(OC)c(OC)c2)c(=O)c2cc3oc(C)cc3n12` (stereo unspecified) gave KB-V1 cytotox inconclusive and KB-3-1 cytotox inactive.
Screening COCCCn1c(=N)c(C(=O)NC2CCCCC2)cc2c(=O)n3cc(C)ccc3nc21 returned KB-V1 cytotox inactive and KB-3-1 cytotox inactive.
For CSc1nc2c(c(=O)[nH]1)C(c1cccc(Cl)c1)CC(=O)N2 (stereo unspecified) the results were KB-V1 cytotox inactive, HT1080-NT tox 11%, KB-3-1 cytotox inactive, IL1B secr inh 5 and HT1080 IDH1KD tx 4%.
Screening Cc1onc(-c2ccccc2Cl)c1C(=O)OCC(=O)N1CCC(C)CC1 returned KB-V1 cytotox inactive, HT1080-NT tox -4%, KB-3-1 cytotox inactive, IL1B secr inh -6 and HT1080 IDH1KD tx 0%.
Screening COc1ccc(OC)c(CCNC(=O)c2ccccc2NC(=O)C2=C(C)OCCS2)c1 returned KB-V1 cytotox inactive, HT1080-NT tox 0%, KB-3-1 cytotox inactive, IL1B secr inh 0 and HT1080 IDH1KD tx -15%.
Screening Cc1ccc(/C=C(\NC(=O)c2ccccc2)C(=O)OCc2ccccc2)cc1 returned KB-V1 cytotox 16µM*, HT1080-NT tox 3%, KB-3-1 cytotox inactive, IL1B secr inh 0 and HT1080 IDH1KD tx -1%.
Cc1ccc(S(=O)(=O)N2CCCCC2CCNC(=O)C(=O)NCc2ccccc2C)cc1 (stereo unspecified) was read as KB-V1 cytotox 9.2µM*, HT1080-NT tox 21µM*, KB-3-1 cytotox inconclusive, IL1B secr inh -7 and HT1080 IDH1KD tx 16µM*.
Screening COc1ccc(S(=O)(=O)c2cn(C)c3ccc(C)cc3c2=O)cc1 returned KB-V1 cytotox inactive and KB-3-1 cytotox inactive.
`COc1ccc(C(CNC(=O)c2cccc(S(=O)(=O)N3CCc4ccccc43)c2)N(C)C)cc1` (stereo unspecified) gave KB-V1 cytotox inactive, HT1080-NT tox -6%, KB-3-1 cytotox inconclusive, IL1B secr inh -75* and HT1080 IDH1KD tx -14%.
Cc1ccc(/C=N/Nc2nncc(-c3ccccc3)n2)o1 was read as KB-V1 cytotox inactive, HT1080-NT tox -23%, KB-3-1 cytotox inactive, IL1B secr inh -9 and HT1080 IDH1KD tx -20%.
For c1ccc2cnccc2c1 the results were KB-V1 cytotox inactive and KB-3-1 cytotox inactive.
`COCCN1C(=O)COc2ccccc2C1C(=O)Nc1c(C)cccc1C` (stereo unspecified) gave KB-V1 cytotox inactive, HT1080-NT tox 20%, KB-3-1 cytotox inactive, IL1B secr inh 35 and HT1080 IDH1KD tx 5%.

Screening results from PubChem BioAssay.
